What all share (test): DAPPL (digital affinity profiling via proximity ligation, sequencing); 10 mM Tris-HCl pH 7.5, 50 mM NaCl, 1 mM DTT, 4% glycerol, room temperature, 30 min; GST-TFs on glutathione beads, 16-mer random dsDNA library, 0.1% formaldehyde crosslink after washing; high values mean tight binding
What all share (conditions): protein: recombinant; tags: N-terminal GST; dsDNA, one strand shown

The target of one assay is T1, FLI1 (Homo sapiens, UniProt Q01543 1-452).
T1 sequence: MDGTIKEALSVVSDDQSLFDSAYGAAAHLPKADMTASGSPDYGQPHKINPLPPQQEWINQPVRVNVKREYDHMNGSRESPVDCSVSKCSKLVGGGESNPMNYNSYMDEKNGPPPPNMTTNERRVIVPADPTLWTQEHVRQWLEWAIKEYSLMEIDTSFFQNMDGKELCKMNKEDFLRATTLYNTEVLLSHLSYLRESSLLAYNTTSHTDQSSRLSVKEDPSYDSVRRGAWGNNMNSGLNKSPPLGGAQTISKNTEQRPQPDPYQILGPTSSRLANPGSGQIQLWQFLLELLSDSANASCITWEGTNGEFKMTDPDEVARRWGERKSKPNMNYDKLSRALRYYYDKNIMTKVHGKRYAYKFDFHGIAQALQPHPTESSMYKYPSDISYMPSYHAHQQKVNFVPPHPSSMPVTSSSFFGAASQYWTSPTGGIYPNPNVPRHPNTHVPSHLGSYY
Put shortly:
(§1)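 Each value of binding signal is a hexamer's read frequency for a factor divided by the same hexamer's frequency in the tag-only sample. Barcoded, bead-captured GST fusions of human transcription factors made in yeast were pooled with that sample and incubated with 200 nmole of a random double-stranded 16-mer DNA library in Tris/NaCl/DTT/glycerol buffer at room temperature for 30 min. Washing, 0.1% formaldehyde crosslinking, proximity ligation, PCR and Illumina NextSeq500 sequencing followed.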

A further assay addresses T2, GABPA (Homo sapiens, UniProt Q06546 1-454).
T2 sequence: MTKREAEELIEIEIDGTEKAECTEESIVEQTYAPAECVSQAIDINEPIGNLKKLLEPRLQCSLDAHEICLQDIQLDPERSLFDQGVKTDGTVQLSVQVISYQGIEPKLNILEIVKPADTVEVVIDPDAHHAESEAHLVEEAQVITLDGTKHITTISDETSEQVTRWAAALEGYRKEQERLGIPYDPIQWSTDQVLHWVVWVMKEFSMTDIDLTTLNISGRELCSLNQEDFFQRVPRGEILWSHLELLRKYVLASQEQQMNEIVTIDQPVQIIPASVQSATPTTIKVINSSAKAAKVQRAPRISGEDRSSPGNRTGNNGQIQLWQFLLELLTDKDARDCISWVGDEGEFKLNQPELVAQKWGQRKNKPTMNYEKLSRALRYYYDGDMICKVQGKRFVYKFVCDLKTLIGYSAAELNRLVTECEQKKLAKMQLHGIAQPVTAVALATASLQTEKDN
Put shortly: as §1

The next assay concerns the target T3, EHF (Homo sapiens, UniProt Q9NZC4 1-300).
T3 sequence: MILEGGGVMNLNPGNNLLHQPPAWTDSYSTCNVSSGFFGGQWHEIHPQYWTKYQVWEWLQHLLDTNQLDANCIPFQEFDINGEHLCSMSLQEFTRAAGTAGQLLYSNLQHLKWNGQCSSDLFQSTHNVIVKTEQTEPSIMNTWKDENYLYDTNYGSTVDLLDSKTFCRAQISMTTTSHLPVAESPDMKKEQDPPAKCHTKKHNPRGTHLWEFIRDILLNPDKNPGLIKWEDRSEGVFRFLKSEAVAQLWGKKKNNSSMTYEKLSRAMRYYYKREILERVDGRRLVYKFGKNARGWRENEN
The method, boiled down:
as §1

The target of the next assay is T4, ELK3 (Homo sapiens, UniProt P41970 1-407).
T4 sequence: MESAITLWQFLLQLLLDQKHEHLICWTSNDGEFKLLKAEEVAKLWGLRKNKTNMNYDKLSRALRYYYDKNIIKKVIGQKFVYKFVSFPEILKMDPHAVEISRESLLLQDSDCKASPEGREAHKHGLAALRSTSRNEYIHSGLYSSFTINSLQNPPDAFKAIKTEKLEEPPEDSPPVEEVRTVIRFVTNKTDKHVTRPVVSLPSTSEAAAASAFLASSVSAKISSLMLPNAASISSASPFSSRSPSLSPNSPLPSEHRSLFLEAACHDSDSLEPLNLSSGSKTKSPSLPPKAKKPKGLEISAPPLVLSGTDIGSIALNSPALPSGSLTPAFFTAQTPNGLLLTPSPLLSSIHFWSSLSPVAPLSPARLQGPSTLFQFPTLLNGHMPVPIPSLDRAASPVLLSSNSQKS
Put shortly: as §1

The target of another assay is T5, SPIC (Homo sapiens, UniProt Q8N5J4 1-248).
T5 sequence: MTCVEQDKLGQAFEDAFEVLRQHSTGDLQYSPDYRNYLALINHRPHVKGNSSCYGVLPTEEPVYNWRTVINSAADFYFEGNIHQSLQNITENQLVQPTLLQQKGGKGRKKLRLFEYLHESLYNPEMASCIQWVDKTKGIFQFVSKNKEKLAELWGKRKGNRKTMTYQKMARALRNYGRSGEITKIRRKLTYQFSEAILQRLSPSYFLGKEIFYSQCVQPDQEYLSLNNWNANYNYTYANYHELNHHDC
Put shortly:
as §1

A further assay concerns the target T6, ELK4 (Homo sapiens, UniProt P28324-2 1-405).
T6 sequence: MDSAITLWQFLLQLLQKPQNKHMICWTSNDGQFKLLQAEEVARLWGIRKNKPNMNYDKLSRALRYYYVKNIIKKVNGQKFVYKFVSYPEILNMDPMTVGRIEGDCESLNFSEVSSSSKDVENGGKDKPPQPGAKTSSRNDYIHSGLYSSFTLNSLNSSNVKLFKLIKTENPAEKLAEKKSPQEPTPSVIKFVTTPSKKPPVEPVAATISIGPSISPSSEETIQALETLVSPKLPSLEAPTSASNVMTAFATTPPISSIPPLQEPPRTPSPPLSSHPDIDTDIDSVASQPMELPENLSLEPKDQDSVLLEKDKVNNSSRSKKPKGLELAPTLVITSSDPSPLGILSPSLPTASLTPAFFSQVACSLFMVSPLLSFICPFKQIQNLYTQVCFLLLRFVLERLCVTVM
Put shortly:
as §1

The target in the next assay is T7, ELF3 (Homo sapiens, UniProt P78545 1-371).
T7 sequence: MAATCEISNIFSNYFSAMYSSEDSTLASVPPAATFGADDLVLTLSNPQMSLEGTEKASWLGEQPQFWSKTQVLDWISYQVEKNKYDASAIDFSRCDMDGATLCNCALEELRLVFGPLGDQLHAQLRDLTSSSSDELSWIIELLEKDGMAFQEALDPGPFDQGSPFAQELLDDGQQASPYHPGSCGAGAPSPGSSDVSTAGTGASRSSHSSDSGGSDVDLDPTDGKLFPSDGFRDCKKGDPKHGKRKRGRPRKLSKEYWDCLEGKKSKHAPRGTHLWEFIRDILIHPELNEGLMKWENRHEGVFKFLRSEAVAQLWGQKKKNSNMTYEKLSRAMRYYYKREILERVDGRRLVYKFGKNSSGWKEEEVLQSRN
The method, boiled down: as §1

The next assay deals with ETV1 (Homo sapiens, UniProt P50549 1-477). Put shortly:
as §1

In the next assay the target is T8, ERF (Homo sapiens, UniProt P50548 1-548).
T8 sequence: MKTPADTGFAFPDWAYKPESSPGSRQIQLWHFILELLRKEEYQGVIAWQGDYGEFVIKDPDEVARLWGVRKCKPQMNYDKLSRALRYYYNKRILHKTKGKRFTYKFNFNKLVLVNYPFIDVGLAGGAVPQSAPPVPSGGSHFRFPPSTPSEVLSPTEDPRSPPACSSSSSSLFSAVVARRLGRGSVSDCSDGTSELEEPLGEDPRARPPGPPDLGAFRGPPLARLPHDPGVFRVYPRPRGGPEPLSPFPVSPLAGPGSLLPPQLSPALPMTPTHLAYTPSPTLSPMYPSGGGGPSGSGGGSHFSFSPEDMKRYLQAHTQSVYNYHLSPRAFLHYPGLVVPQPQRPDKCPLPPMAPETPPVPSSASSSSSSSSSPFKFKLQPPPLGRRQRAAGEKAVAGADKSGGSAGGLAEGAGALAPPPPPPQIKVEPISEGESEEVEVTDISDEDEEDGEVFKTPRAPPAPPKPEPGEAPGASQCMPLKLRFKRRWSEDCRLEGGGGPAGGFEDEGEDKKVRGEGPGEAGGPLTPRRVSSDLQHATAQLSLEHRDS
The method, boiled down:
as §1

A further assay addresses T9, ETV3L (Homo sapiens, UniProt Q6ZN32 1-361).
T9 sequence: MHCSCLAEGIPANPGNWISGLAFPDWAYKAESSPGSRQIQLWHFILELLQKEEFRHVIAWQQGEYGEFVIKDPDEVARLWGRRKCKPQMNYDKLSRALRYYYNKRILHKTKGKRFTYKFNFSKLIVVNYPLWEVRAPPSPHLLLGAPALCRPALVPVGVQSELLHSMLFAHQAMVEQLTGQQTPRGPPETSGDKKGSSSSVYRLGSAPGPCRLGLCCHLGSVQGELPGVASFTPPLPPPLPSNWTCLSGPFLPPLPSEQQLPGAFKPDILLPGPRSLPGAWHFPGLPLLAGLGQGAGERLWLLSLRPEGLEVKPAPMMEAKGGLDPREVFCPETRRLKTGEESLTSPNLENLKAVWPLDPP
Put shortly:
as §1

The next assay addresses T10, SPDEF (Homo sapiens, UniProt O95238 1-335).
T10 sequence: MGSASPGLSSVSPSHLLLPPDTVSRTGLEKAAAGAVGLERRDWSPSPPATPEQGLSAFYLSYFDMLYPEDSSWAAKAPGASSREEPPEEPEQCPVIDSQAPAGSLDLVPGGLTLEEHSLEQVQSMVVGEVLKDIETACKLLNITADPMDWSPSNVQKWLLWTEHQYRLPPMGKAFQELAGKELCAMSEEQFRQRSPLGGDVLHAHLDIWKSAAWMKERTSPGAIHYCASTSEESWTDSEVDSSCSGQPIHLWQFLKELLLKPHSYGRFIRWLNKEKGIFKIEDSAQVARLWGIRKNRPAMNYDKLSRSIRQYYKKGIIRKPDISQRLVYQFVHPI
Put shortly:
as §1

The target in a further assay is T11, ETV7 (Homo sapiens, UniProt Q9Y603 1-341).
T11 sequence: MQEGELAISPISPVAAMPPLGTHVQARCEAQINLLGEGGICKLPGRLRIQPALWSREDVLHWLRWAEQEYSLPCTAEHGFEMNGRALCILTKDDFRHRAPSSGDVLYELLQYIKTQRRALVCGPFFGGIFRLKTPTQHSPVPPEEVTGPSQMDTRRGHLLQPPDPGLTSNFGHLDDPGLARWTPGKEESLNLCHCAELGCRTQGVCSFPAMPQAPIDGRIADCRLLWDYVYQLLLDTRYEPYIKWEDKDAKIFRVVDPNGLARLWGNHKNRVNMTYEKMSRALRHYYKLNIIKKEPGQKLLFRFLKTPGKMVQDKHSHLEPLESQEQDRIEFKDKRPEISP
Put shortly:
as §1

In another assay the target is T12, ELF5 (Homo sapiens, UniProt Q9UKW6-2 1-255).
T12 sequence: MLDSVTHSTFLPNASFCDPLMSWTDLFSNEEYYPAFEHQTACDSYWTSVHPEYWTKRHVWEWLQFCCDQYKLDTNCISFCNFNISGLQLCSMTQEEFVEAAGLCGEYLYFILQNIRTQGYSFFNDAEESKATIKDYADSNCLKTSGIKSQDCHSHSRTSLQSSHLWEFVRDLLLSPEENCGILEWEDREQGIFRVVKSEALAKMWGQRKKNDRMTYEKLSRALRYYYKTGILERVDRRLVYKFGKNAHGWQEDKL
Put shortly:
as §1

In another assay the target is T13, ETV3 (Homo sapiens, UniProt P41162-2 1-143).
T13 sequence: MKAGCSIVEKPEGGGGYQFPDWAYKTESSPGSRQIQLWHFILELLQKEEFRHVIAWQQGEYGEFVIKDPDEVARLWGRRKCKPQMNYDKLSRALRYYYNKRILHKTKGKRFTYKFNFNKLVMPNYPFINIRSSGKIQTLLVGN
Put shortly:
as §1

In another assay the target is ETV6 (Homo sapiens, UniProt P41212 1-452). Put shortly: as §1

Drawing on PMC7862700, “An all-to-all approach to the identification of sequence-specific readers for epigenetic DNA modifications on cytosine”, this text covers binding signal for one sequence.

Sequence of ETV6 (P41212 whole entry): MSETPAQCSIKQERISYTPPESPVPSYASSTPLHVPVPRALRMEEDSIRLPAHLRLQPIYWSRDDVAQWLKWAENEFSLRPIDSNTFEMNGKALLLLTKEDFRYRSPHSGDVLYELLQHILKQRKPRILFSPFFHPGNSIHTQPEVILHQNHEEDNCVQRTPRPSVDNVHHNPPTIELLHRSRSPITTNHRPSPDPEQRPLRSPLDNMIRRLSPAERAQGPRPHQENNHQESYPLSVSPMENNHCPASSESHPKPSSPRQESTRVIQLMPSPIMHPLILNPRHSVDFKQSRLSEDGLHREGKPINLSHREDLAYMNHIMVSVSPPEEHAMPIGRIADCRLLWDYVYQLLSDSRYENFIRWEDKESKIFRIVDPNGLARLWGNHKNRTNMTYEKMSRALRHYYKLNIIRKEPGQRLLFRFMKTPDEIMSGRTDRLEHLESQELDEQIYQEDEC
Sequence of ETV1 (P50549 whole entry): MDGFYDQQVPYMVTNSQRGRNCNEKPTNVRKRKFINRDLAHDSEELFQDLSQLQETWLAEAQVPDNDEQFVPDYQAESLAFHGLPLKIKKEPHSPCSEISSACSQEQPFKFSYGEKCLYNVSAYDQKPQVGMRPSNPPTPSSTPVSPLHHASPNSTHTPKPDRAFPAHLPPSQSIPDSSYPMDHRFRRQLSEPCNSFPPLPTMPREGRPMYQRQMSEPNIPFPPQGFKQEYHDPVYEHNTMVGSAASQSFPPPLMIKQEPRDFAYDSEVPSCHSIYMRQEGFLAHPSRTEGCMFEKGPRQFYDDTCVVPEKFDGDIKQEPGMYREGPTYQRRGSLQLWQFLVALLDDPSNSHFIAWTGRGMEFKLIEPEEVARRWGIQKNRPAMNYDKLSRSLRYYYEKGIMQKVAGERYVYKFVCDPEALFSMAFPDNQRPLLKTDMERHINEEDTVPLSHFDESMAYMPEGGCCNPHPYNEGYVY

As for GTTTGT, the binding signal was 1.15 fold enrichment (6-mer frequency, TF over GST control) with FLI1; 1.03 fold enrichment (6-mer frequency, TF over GST control) with GABPA; 1.03 fold enrichment (6-mer frequency, TF over GST control) in the assay with EHF; 1.06 fold enrichment (6-mer frequency, TF over GST control) with ELK3; 1.01 fold enrichment (6-mer frequency, TF over GST control) with SPIC; 1.19 fold enrichment (6-mer frequency, TF over GST control) in the assay with ELK4. For the same sequence, the binding signal is 1.07 fold enrichment (6-mer frequency, TF over GST control) in the assay with ELF3; 1.04 fold enrichment (6-mer frequency, TF over GST control) in the assay with ETV1; 1.06 fold enrichment (6-mer frequency, TF over GST control) with ERF; 1.06 fold enrichment (6-mer frequency, TF over GST control) with ETV3L; 1.01 fold enrichment (6-mer frequency, TF over GST control) with SPDEF; 1.11 fold enrichment (6-mer frequency, TF over GST control) with ETV7. The binding signal with ELF5 was 1.03 fold enrichment (6-mer frequency, TF over GST control); with ETV3, 1.06 fold enrichment (6-mer frequency, TF over GST control); in the assay with ETV6 it was 1.11 fold enrichment (6-mer frequency, TF over GST control).
